# Reference: PMC7862700, “An all-to-all approach to the identification of sequence-specific readers for epigenetic DNA modifications on cytosine”
# Columns and labels:
# Experiment in all cases: DAPPL (digital affinity profiling via proximity ligation, sequencing); 10 mM Tris-HCl pH 7.5, 50 mM NaCl, 1 mM DTT, 4% glycerol, room temperature, 30 min; GST-TFs on glutathione beads, 16-mer random dsDNA library, 0.1% formaldehyde crosslink after washing; high values mean tight binding
# FLI1 = biological target: T1, FLI1 (Homo sapiens, UniProt Q01543 1-452); settings: protein: recombinant; tags: N-terminal GST; dsDNA, one strand shown
# T1 sequence: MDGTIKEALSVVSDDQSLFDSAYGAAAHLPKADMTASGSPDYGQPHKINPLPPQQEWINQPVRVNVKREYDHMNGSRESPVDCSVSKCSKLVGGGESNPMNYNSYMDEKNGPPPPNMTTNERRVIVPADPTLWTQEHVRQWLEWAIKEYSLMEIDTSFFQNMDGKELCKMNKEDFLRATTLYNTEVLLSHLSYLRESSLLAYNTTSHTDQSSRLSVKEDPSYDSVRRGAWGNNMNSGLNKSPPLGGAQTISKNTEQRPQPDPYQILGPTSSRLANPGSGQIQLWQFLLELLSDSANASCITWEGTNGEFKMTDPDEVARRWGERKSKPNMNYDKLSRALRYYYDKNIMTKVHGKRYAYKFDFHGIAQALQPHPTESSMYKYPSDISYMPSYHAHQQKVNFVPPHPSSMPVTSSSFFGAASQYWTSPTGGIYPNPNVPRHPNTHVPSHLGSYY
# How it was run: (§1)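 Yeast served to express human transcription factors as GST fusions, which were then captured on glutathione beads and labelled with DNA barcodes. Pooled with a tag-only sample, they were incubated with 200 nmole of a 16-mer random double-stranded DNA library for 30 min at room temperature in Tris/NaCl/DTT/glycerol buffer, washed, crosslinked with 0.1% formaldehyde, ligated by proximity, amplified by PCR and sequenced. Dividing each hexamer's read frequency for a factor by its frequency for the tag-only sample gives the binding signal.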
# ELK1 = biological target: T2, ELK1 (Homo sapiens, UniProt P19419 1-428); settings: protein: recombinant; tags: N-terminal GST; dsDNA, one strand shown
# T2 sequence: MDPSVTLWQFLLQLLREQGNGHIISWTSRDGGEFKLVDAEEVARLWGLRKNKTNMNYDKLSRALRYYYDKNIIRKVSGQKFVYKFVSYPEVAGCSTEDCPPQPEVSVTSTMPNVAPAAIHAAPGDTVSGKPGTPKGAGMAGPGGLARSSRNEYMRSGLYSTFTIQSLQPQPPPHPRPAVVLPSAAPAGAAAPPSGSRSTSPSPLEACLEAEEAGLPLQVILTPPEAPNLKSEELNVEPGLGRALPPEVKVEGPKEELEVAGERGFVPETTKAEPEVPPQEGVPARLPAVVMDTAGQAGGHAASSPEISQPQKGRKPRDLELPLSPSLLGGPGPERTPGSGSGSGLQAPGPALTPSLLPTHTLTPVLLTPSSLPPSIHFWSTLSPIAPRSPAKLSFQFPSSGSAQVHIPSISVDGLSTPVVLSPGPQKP
# How it was run: as §1
# GABPA = biological target: T3, GABPA (Homo sapiens, UniProt Q06546 1-454); settings: protein: recombinant; tags: N-terminal GST; dsDNA, one strand shown
# T3 sequence: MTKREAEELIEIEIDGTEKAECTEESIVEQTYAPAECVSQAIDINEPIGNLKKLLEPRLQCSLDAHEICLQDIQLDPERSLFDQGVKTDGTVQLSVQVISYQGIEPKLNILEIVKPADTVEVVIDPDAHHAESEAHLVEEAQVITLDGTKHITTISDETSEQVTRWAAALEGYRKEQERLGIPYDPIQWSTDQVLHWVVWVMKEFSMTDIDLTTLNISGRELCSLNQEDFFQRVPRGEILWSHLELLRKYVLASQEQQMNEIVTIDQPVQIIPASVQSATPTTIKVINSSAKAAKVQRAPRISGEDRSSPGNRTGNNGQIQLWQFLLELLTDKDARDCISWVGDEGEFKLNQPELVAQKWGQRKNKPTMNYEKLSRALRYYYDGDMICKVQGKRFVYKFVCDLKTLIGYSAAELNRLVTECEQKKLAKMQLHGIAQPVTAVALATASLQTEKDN
# How it was run: as §1
# ERG = biological target: T4, ERG (Homo sapiens, UniProt P11308 1-479); settings: protein: recombinant; tags: N-terminal GST; dsDNA, one strand shown
# T4 sequence: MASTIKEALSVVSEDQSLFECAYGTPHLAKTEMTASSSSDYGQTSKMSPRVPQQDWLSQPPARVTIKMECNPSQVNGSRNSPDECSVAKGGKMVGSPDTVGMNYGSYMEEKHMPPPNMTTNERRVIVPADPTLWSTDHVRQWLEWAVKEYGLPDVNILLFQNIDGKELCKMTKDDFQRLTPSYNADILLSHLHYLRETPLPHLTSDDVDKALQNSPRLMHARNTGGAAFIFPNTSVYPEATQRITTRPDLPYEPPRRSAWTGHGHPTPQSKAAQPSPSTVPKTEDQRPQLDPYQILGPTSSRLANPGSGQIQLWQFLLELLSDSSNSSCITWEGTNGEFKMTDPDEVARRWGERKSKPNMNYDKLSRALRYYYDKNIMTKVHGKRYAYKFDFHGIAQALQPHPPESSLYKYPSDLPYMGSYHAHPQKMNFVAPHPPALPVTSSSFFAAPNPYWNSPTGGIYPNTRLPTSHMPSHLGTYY
# How it was run: as §1
# ELF1 = ELF1 (Homo sapiens, UniProt P32519 1-619); settings: protein: recombinant; tags: N-terminal GST; dsDNA, one strand shown
# Chain of ELF1 (P32519 whole entry): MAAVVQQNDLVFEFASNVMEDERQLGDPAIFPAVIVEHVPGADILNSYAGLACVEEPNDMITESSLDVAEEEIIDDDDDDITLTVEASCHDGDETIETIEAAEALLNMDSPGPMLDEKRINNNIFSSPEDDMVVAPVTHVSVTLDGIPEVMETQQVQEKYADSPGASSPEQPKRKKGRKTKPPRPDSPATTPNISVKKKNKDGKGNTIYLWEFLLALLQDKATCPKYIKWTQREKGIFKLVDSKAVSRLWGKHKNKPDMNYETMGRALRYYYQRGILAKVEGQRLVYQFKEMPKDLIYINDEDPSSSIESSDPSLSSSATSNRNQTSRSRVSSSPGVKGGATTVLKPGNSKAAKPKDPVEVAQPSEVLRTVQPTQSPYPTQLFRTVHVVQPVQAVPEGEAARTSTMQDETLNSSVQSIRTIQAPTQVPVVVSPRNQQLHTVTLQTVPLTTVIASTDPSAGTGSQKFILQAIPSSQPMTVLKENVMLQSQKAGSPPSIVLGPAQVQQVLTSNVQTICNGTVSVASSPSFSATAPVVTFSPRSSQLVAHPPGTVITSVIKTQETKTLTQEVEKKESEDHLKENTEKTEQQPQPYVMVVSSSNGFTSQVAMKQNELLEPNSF
# How it was run: as §1
# EHF = biological target: T5, EHF (Homo sapiens, UniProt Q9NZC4 1-300); settings: protein: recombinant; tags: N-terminal GST; dsDNA, one strand shown
# T5 sequence: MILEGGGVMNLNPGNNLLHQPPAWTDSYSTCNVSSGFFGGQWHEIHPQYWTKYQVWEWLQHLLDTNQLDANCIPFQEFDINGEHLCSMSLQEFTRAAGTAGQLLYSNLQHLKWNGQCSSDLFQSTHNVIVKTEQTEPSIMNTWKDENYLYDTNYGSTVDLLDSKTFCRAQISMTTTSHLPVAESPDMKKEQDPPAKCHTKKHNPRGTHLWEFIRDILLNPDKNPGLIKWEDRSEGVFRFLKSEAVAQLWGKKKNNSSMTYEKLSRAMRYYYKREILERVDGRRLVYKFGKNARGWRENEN
# How it was run: as §1
# SPI1 = SPI1 (Homo sapiens, UniProt P17947 1-270); settings: protein: recombinant; tags: N-terminal GST; dsDNA, one strand shown
# How it was run: as §1
# SPIB = SPIB (Homo sapiens, UniProt Q01892 1-262); settings: protein: recombinant; tags: N-terminal GST; dsDNA, one strand shown
# Chain of SPIB (Q01892 whole entry): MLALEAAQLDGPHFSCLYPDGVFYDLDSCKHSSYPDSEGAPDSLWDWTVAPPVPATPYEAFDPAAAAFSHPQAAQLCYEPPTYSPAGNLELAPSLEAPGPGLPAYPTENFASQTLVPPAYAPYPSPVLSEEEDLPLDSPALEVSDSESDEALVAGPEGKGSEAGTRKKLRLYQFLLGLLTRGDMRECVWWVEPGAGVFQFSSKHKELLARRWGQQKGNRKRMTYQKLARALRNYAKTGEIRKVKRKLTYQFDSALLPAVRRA
# How it was run: as §1
# ELK3 = biological target: T6, ELK3 (Homo sapiens, UniProt P41970 1-407); settings: protein: recombinant; tags: N-terminal GST; dsDNA, one strand shown
# T6 sequence: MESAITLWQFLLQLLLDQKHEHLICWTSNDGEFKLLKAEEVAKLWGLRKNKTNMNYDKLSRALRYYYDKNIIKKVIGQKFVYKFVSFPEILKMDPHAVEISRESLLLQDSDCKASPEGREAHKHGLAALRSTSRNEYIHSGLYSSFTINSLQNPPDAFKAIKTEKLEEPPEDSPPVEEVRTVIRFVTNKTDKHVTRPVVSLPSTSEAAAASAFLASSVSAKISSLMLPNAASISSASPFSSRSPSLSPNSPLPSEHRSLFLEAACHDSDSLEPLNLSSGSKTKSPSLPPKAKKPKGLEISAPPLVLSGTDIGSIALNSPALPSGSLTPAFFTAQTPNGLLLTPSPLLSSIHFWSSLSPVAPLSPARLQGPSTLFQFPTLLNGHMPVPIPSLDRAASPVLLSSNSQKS
# How it was run: as §1
# FEV = biological target: T7, FEV (Homo sapiens, UniProt Q99581 1-238); settings: protein: recombinant; tags: N-terminal GST; dsDNA, one strand shown
# T7 sequence: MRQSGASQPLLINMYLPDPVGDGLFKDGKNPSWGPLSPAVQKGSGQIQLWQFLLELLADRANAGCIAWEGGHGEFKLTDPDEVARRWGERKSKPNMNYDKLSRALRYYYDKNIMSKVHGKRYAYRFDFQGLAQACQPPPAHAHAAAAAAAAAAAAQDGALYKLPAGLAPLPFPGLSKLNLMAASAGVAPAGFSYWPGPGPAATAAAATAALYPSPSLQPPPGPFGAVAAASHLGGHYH
# How it was run: as §1
# ETV5 = ETV5 (Homo sapiens, UniProt P41161 1-510); settings: protein: recombinant; tags: N-terminal GST; dsDNA, one strand shown
# Chain of ETV5 (P41161 whole entry): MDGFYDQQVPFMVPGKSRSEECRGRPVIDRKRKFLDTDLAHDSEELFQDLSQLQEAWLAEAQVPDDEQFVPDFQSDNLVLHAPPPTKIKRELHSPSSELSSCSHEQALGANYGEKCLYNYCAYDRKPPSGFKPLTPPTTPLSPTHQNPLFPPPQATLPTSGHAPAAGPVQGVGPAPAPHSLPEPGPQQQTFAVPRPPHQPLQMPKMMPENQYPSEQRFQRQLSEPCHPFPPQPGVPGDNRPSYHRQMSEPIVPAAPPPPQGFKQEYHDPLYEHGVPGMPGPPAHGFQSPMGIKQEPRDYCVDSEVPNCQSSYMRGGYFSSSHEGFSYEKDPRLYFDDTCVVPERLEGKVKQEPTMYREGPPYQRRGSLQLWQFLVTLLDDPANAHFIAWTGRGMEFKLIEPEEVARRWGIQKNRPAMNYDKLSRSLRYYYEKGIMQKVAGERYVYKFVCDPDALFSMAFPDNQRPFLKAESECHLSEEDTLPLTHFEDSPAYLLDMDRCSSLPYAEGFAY
# How it was run: as §1
# HSF1 = HSF1 (Homo sapiens, UniProt Q00613 1-529); settings: protein: recombinant; tags: N-terminal GST; chain copies: 3; dsDNA, one strand shown
# Chain of HSF1 (Q00613 whole entry): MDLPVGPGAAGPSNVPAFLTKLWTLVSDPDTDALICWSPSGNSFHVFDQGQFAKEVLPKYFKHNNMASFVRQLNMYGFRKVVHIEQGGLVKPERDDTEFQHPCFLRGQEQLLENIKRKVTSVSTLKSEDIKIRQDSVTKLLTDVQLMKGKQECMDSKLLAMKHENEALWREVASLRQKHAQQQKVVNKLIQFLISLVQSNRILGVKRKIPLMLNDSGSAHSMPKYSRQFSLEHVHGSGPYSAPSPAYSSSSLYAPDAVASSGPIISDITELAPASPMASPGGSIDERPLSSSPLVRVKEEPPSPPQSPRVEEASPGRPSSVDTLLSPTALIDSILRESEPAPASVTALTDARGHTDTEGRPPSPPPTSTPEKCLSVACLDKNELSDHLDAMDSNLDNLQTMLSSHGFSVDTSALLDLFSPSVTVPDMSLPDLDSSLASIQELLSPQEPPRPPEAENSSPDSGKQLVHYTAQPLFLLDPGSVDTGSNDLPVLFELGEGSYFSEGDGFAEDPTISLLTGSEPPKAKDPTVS
# How it was run: as §1
# SPIC = biological target: T8, SPIC (Homo sapiens, UniProt Q8N5J4 1-248); settings: protein: recombinant; tags: N-terminal GST; dsDNA, one strand shown
# T8 sequence: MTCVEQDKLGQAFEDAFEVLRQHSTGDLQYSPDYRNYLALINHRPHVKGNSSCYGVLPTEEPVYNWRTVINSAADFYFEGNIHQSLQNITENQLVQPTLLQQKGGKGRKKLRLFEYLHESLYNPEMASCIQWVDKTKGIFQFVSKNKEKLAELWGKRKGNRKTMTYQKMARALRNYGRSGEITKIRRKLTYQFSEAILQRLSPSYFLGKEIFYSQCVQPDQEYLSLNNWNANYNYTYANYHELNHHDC
# How it was run: as §1
# ELF4 = ELF4 (Homo sapiens, UniProt Q99607 1-663); settings: protein: recombinant; tags: N-terminal GST; dsDNA, one strand shown
# Chain of ELF4 (Q99607 whole entry): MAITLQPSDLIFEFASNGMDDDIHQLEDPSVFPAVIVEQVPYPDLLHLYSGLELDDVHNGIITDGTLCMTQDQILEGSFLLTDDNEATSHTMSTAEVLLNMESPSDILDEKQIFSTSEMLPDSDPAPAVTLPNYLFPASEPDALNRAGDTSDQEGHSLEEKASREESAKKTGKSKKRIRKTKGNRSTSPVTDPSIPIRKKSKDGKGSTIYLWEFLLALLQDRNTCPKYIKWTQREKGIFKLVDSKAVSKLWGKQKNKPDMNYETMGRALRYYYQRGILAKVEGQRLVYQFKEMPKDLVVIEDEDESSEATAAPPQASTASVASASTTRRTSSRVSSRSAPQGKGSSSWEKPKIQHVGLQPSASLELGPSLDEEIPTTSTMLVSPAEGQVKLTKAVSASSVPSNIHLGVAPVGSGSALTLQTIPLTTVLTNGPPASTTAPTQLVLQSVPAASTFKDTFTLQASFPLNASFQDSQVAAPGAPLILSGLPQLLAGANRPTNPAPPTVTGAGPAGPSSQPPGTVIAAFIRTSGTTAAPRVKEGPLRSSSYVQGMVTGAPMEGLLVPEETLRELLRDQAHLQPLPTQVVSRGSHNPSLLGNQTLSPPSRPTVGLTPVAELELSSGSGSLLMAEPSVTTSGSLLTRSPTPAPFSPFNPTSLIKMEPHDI
# How it was run: as §1
# ELK4 = biological target: T9, ELK4 (Homo sapiens, UniProt P28324-2 1-405); settings: protein: recombinant; tags: N-terminal GST; dsDNA, one strand shown
# T9 sequence: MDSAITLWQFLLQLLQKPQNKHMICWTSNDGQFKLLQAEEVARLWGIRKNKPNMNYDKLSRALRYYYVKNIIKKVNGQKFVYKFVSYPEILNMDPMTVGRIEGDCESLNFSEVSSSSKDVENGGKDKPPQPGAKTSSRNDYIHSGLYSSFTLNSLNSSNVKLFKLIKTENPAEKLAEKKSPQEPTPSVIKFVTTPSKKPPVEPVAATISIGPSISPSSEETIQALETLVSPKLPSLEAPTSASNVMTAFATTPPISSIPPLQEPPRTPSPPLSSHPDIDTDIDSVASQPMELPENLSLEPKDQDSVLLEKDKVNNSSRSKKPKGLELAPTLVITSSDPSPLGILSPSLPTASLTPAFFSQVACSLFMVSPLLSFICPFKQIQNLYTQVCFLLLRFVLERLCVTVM
# How it was run: as §1
# ETV2 = biological target: T10, ETV2 (Homo sapiens, UniProt O00321 1-342); settings: protein: recombinant; tags: N-terminal GST; dsDNA, one strand shown
# T10 sequence: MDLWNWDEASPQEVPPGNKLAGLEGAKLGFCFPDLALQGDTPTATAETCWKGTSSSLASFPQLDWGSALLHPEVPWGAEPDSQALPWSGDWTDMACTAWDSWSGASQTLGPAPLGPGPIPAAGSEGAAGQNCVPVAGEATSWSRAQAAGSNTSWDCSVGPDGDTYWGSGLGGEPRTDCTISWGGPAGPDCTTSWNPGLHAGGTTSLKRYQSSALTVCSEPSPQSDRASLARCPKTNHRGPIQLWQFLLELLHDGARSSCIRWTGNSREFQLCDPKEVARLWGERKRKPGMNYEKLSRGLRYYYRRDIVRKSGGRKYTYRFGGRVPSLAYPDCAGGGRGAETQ
# How it was run: as §1
# ELF3 = biological target: T11, ELF3 (Homo sapiens, UniProt P78545 1-371); settings: protein: recombinant; tags: N-terminal GST; dsDNA, one strand shown
# T11 sequence: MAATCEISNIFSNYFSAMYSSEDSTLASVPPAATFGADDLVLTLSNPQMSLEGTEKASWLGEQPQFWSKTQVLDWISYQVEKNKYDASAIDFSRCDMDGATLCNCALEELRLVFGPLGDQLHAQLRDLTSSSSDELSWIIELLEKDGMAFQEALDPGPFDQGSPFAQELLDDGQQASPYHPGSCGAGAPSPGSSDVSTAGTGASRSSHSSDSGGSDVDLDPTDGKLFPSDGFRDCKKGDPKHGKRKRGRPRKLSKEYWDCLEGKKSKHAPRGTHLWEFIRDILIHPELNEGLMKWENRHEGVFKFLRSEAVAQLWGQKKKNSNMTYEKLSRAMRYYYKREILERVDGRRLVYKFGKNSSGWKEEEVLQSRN
# How it was run: as §1
# CRX = CRX (Homo sapiens, UniProt O43186 1-299); settings: protein: recombinant; tags: N-terminal GST; dsDNA, one strand shown
# Chain of CRX (O43186 whole entry): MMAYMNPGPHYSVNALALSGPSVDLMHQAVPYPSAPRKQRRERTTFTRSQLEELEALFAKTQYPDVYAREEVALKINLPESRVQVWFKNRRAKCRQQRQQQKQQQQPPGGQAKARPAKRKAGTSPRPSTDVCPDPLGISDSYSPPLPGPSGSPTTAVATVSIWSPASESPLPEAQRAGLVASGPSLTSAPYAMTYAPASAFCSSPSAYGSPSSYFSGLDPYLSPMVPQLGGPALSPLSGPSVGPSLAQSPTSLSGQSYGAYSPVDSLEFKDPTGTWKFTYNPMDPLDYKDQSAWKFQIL
# How it was run: as §1
# ETV1 = ETV1 (Homo sapiens, UniProt P50549 1-477); settings: protein: recombinant; tags: N-terminal GST; dsDNA, one strand shown
# Chain of ETV1 (P50549 whole entry): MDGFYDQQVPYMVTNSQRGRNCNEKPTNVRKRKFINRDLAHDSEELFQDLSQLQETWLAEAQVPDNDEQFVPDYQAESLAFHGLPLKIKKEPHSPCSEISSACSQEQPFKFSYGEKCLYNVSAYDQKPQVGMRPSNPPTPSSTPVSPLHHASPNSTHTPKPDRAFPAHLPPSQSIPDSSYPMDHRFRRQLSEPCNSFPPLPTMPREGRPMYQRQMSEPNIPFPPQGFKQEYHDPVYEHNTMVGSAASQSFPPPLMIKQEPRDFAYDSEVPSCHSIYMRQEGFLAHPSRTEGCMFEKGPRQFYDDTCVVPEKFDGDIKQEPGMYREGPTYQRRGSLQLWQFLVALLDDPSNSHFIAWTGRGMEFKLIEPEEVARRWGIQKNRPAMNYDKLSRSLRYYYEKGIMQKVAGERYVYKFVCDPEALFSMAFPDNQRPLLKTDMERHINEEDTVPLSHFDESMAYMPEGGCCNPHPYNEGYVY
# How it was run: as §1
sequence,measurement,setting,value
ATGGCA,binding signal,FLI1,"1.26 fold enrichment (6-mer frequency, TF over GST control)"
same,binding signal,ELK1,"1.22 fold enrichment (6-mer frequency, TF over GST control)"
same,binding signal,GABPA,"1.26 fold enrichment (6-mer frequency, TF over GST control)"
same,binding signal,ERG,"1.27 fold enrichment (6-mer frequency, TF over GST control)"
same,binding signal,ELF1,"1.24 fold enrichment (6-mer frequency, TF over GST control)"
same,binding signal,EHF,"1.35 fold enrichment (6-mer frequency, TF over GST control)"
same,binding signal,SPI1,"1.21 fold enrichment (6-mer frequency, TF over GST control)"
same,binding signal,SPIB,"1.19 fold enrichment (6-mer frequency, TF over GST control)"
same,binding signal,ELK3,"1.22 fold enrichment (6-mer frequency, TF over GST control)"
same,binding signal,FEV,"1.44 fold enrichment (6-mer frequency, TF over GST control)"
same,binding signal,ETV5,"1.28 fold enrichment (6-mer frequency, TF over GST control)"
same,binding signal,HSF1,"1.1 fold enrichment (6-mer frequency, TF over GST control)"
same,binding signal,SPIC,"1.21 fold enrichment (6-mer frequency, TF over GST control)"
same,binding signal,ELF4,"1.2 fold enrichment (6-mer frequency, TF over GST control)"
same,binding signal,ELK4,"1.15 fold enrichment (6-mer frequency, TF over GST control)"
same,binding signal,ETV2,"1.31 fold enrichment (6-mer frequency, TF over GST control)"
same,binding signal,ELF3,"1.28 fold enrichment (6-mer frequency, TF over GST control)"
same,binding signal,CRX,"1.11 fold enrichment (6-mer frequency, TF over GST control)"
same,binding signal,ETV1,"1.27 fold enrichment (6-mer frequency, TF over GST control)"
